Common to all, as to assay: pooled miR-30 sensor sort-seq; sequence = guide strand
Common to all, as to conditions: shRNA

Test [1] deals with CHRNA1.
Test [2] has as its target CHRM2.
The target in test [3] is CHRNE.
Test [4] has as its target CLDN9.
Test [5] has as its target CLEC9A.
In test [6] the target is CLDN6.
The target of test [7] is CLDN23.
Test [8] has as its target CLDN16.
For test [9], the target named is CMIP.
Test [10] deals with CMPK1.
For test [11], the target named is CMPK2.
The target of test [12] is CMYA5.

Our source for the sensor-assay potency score (higher = more potent) values is the OligoGym collection.
Further: reference of the scale not given here.

As to TAGGTCACGGAGTGCTTCCAGC, in test [1], the sensor-assay potency score (higher = more potent) is -1.17.
TAGAAGGCTGCAATAGCCGTAC had a sensor-assay potency score (higher = more potent) in test [2] of -0.0525.
As to TACTGCTTCCTCTCTCTCCAAA, in [1], the sensor-assay potency score (higher = more potent) is -0.987.
TAGCAAAGTCACCATCTGCATT gave a sensor-assay potency score (higher = more potent) in [1] of -1.03.
The same measure, in the same setting: the value for ATTTACTTCATCCACATTGATG was -1.52.
TCGATCTTGTTGATGGTCTTGC showed a sensor-assay potency score (higher = more potent) in test [3] of 0.161.
Sequence TTGTAGAAGTCCTGGATGATGG gave a sensor-assay potency score (higher = more potent) in test [4] of -1.14.
On the same count and under the same terms, as for TTGTCCAGTCCAGATGCACCCG, the figure is -0.545.
TAGCCCAGCCGAGGTCCGCGGG showed a sensor-assay potency score (higher = more potent) in test [4] of -1.28.
TTGGATGAGTTTTTCTTGCTGC showed a sensor-assay potency score (higher = more potent) in test [5] of 0.744.
Consider ATGAGCACCAGGATGCCGGCGA, for which the sensor-assay potency score (higher = more potent) in test [4] is -0.538.
Same read-out and setting: as for TCCACACACGTGGTACACTGGG, the figure is -1.23.
On to TTGGAAGACAGACATTTCTGGT, for which the sensor-assay potency score (higher = more potent) in [5] is -0.439.
In turn, ATTAGCGTCAGGACCCCTGAGA came in with a sensor-assay potency score (higher = more potent) in [6] of -0.855.
Regarding TTTTCTTGCTGCTGCATCGCAA, in test [5], the sensor-assay potency score (higher = more potent) was -0.454.
For the sequence TAGTACTTGATGGCGGGCGCCA, in [7], the sensor-assay potency score (higher = more potent) is -1.32.
Same read-out and setting: as for TCGCTGTAGTACTTGATGGCGG, the figure is -1.12.
Regarding TACACATCAACAGCATACCACA, the sensor-assay potency score (higher = more potent) in [8] was -1.23.
For the sequence TGGCCGTCGCTGTAGTACTTGA, in [7], the sensor-assay potency score (higher = more potent) is -1.77.
In the case of TAGCGGGCCATGTAATGGCTGG, the sensor-assay potency score (higher = more potent) in test [6] was -1.06.
On to TTCTCCTCCACACAGGTGGTAC, for which, in test [6], the sensor-assay potency score (higher = more potent) is -1.81.
On the same count and under the same terms, the value for TTGGGCCTCAGCCACCAGGGGG was -1.51.
In [4], TAGAAGTCCTGGATGATGGCGT gave a sensor-assay potency score (higher = more potent) of 0.302.
As to TGGATGGTGCTGACGCTGCTGC, the sensor-assay potency score (higher = more potent) in [7] was -1.17.
Take TAGAAGTCCCGGATGATGGCAT: in [6], the sensor-assay potency score (higher = more potent) is 0.0775.
Sequence TAGCTGACTGGGATCTCTCTGC gave a sensor-assay potency score (higher = more potent) in test [5] of -0.395.
In turn, TTGGTGTAGGCCTTGGGCCGCG registered a sensor-assay potency score (higher = more potent) in test [7] of -1.14.
Take TTTGTTAACAGATCATTTGTTT: the sensor-assay potency score (higher = more potent) in test [6] was 0.0812.
As to TTGGATGGTGCTGACGCTGCTG, the sensor-assay potency score (higher = more potent) in [7] is -0.0148.
Same read-out and setting: as for TACAACTCCACGTCCACTGGCT, the figure is 0.00465.
In [7], TTGGGCTCGTCCTGCCAGCAGC yielded a sensor-assay potency score (higher = more potent) of -1.78.
Same read-out and setting: as for ATGGTGCTGACGCTGCTGCGGC, the figure is -1.77.
As for ATGACAAAGACAATCCCAGAGG, the sensor-assay potency score (higher = more potent) in test [6] is -1.76.
For the sequence TTGCACTGCATCTGGCCCGTGC, the sensor-assay potency score (higher = more potent) in test [4] is -0.338.
On the same count and under the same terms, the value for ATGATGGCGTGCGCCGTCCAGC was -1.9.
With ACAAAGACAATCCCAGAGGTGA, the sensor-assay potency score (higher = more potent) in [6] is -0.71.
As to TTTGATAAAAATGTGAGTGTAA, the sensor-assay potency score (higher = more potent) in test [6] was 0.357.
On to AAGTTGGGCTCGTCCTGCCAGC, for which the sensor-assay potency score (higher = more potent) in [7] is -1.5.
Still for that read-out and setting: the value for TTGAGCAGGAGCCCGCAGGGCG was -1.37.
On to TTTGGAGCCAACGAGCTGCTGC, for which the sensor-assay potency score (higher = more potent) in [4] was -0.374.
Consider TTCGTCCTCCACACACGTGGTA, for which the sensor-assay potency score (higher = more potent) in [4] is -0.498.
In test [6], AATCCCAGAGGTGAGCACCAGG gave a sensor-assay potency score (higher = more potent) of -1.46.
Same read-out and setting: as for TAGACCAGCAAGCCGAACAGGG, the figure is -0.8.
In turn, TCCACACAGGTGGTACACTTGG displayed a sensor-assay potency score (higher = more potent) in test [6] of -1.58.
As for TCGTCCTCCACACACGTGGTAC, in test [4], the sensor-assay potency score (higher = more potent) is -1.58.
In turn, TGTAGCTGACCTGCACCGTGAC returned a sensor-assay potency score (higher = more potent) in test [7] of -0.702.
Consider TTCAAGACAACTTCCCAGCGGC, for which the sensor-assay potency score (higher = more potent) in [9] was -0.119.
Same read-out and setting: as for TTGGAGGGCAGTGTTAGCCTGG, the figure is -0.584.
For TTAGAAGCATCTATTTTCTTGA, the sensor-assay potency score (higher = more potent) in [10] is 0.0499.
Consider TATCTCAACTGGTACAATCTTT, for which, in [10], the sensor-assay potency score (higher = more potent) was -0.621.
Regarding TTGCTGAGAAAGGTCCGCGGGT, in [9], the sensor-assay potency score (higher = more potent) is -0.793.
For TTTTGGGCACTGGTCGACCAGG, the sensor-assay potency score (higher = more potent) in test [11] was -1.61.
The sequence TTTCTAACACTAGATTTCCTTC returned a sensor-assay potency score (higher = more potent) in test [12] of -0.717.
Same read-out and setting: the value for TACTTCTTGATCATCTTGTGGC was 0.514.
Regarding TACATCTGCCTTCCCATCCATG, the sensor-assay potency score (higher = more potent) in [10] was -0.919.
On to TTGACGAAACACACTGTTGGCC, for which the sensor-assay potency score (higher = more potent) in test [11] was -0.221.
In the case of TAATACCGTCTGCAGGACCTTT, the sensor-assay potency score (higher = more potent) in [11] was -1.41.
For TATTCTTCTGAGCATTGGCAGC, the sensor-assay potency score (higher = more potent) in test [10] was -1.31.
Sequence TTTTTTGGTCTTGTAACAGGAG registered a sensor-assay potency score (higher = more potent) in test [9] of -0.0686.
TCAAGTTCTGCTTCTTCCCTGG gave a sensor-assay potency score (higher = more potent) in test [11] of 0.42.
Still for that read-out and setting: the value for TTCATCATCAAAGATCTTCCTC was 0.515.
Take TTGGGTGTCGTTGTTGTCGATG: the sensor-assay potency score (higher = more potent) in test [9] was -0.39.
ATAAACACTAAAATGCTCCTAA: the sensor-assay potency score (higher = more potent) in [10] amounted to 0.491.
Still for that read-out and setting: as for TTGTTTACCAAACACATTGTGC, the figure is -0.615; as for TACAACTTTGTACAAGTTGTAG, -1.32.
In [11], TGGTAGGACATTTCTACCTTTT had a sensor-assay potency score (higher = more potent) of -1.68.
Consider TTGTATTCCAGCATCAAGCACA, for which the sensor-assay potency score (higher = more potent) in [9] is -0.524.
In test [12], TTCACTTTCTTCCTGATCGATT registered a sensor-assay potency score (higher = more potent) of -0.264.
As to TAAACTGCAGAGACTCTTCATG, the sensor-assay potency score (higher = more potent) in test [9] is 0.214.
With TTAACATCTGGTCACTTCTTGC, the sensor-assay potency score (higher = more potent) in [12] was -0.814.
As for TTTCAAACAACATCTAATCTAG, the sensor-assay potency score (higher = more potent) in [11] was -0.108.
In [9], TTTTTGGTCTTGTAACAGGAGC showed a sensor-assay potency score (higher = more potent) of -1.29.
As for TCCTTCGATGGCAACAACCTGG, the sensor-assay potency score (higher = more potent) in test [11] is -1.1.
TTAAGTTTTCTCATCTTTCTAC displayed a sensor-assay potency score (higher = more potent) in test [10] of 0.568.
Same read-out and setting: the value for TTAATAAACACTAAAATGCTCC was -0.407.
On to TTTTTCTTCACTGTGATCTGGC, for which, in [12], the sensor-assay potency score (higher = more potent) was 0.846.
As to TTCTCTGAGAGCAGTTTCGAGA, the sensor-assay potency score (higher = more potent) in test [9] was -0.721.
Take TCAACTGGTACAATCTTTCCTT: in test [10], the sensor-assay potency score (higher = more potent) was found to be 0.503.
TTCTTCCCTGGTCTTCTCCATG gave a sensor-assay potency score (higher = more potent) in test [11] of -1.63.
With TTCGATAGCTCTGACTCTCTGA, the sensor-assay potency score (higher = more potent) in test [12] amounted to 0.415.
On the same count and under the same terms, the value for TATGACTTCTCTTTCTCCGTGG was 0.895.
In test [11], TACCTGTCTACAATCACAGGAG had a sensor-assay potency score (higher = more potent) of 0.285.
The sequence TTTACCAAACACATTGTGCAAG came in with a sensor-assay potency score (higher = more potent) in test [10] of -0.707.
In test [11], TTTGACGAAACACACTGTTGGC came in with a sensor-assay potency score (higher = more potent) of -0.342.
